We go through 15 compounds from PubChem BioAssay (NCI).

Among the test systems are NCI-H23 lung; NCI-H226 lung; HOP-62 NSCLC; NCI-H460 lung; HOP-92 NSCLC; NCI-H522 lung; A549/ATCC NSCLC; 786-0 renal; COLO 205 colon.
Holding throughout (experiment): NCI-60 one-dose screen, 48 h (100 = growth as untreated, 0 = no growth, -100 = all killed)
Holding throughout (conditions): 10 µM unless noted

This is part of a sample that, as a whole, favours compounds with a hit. Of some 83,000 tested, about 20% had one in any assay.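 Each cell line was grown in a 96-well plate and treated with one concentration of compound for 48 hours. Values below 10 were considered active.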 Unmarked numbers belong to inactive results. Activity calls are given as the source filed them.

As for `COc1ccc(/C=C2\C(=O)N(C(=O)c3csc(NC(C)=O)n3)N=C2C)cc1`, the growth was 102% with NCI-H23 lung; 104% in the assay on NCI-H226 lung; 100% in the assay on HOP-62 NSCLC; 105% with NCI-H460 lung; 99.8% in the assay on HOP-92 NSCLC; 85.2% in the assay on NCI-H522 lung. For the same compound, the growth was 97.3% in the assay on A549/ATCC NSCLC, 100% in the assay on 786-0 renal and 99.3% with COLO 205 colon.
For the compound `COc1ncc(-c2ccc3ncnc(Nc4cccc(Cl)c4)c3c2)cc1NS(=O)(=O)C1CC1`, the growth in the assay with NCI-H23 lung is 54.2%; in the assay with NCI-H226 lung, 24.1%; in the assay on HOP-62 NSCLC, 43.9%; in the assay on NCI-H460 lung, 28.3%; in the assay on HOP-92 NSCLC it was -7.31% (active); in the assay with NCI-H522 lung it was 12.2%. Further, the growth in the assay with A549/ATCC NSCLC is 26.3%; with 786-0 renal, 62.6%; in the assay on COLO 205 colon, 31.4%.
Take `CN(C)C/C=C/C(=O)Nc1cc2c(Nc3cccc(Cl)c3F)ncnc2cc1OCCOC(F)F`: the growth is 60.9% in the assay with NCI-H23 lung; 40.3% with NCI-H226 lung; 39.3% with HOP-62 NSCLC; 67.4% with NCI-H460 lung; -29% (active) with HOP-92 NSCLC; 25.2% in the assay with A549/ATCC NSCLC. Further, the growth was 18.5% with 786-0 renal and 56.7% in the assay with COLO 205 colon.
As to `N#Cc1ccc(NC(=O)c2ccc3cccnc3c2O)cc1`, the growth was 43.7% in the assay with NCI-H23 lung; 45.2% with NCI-H226 lung; 14.6% with HOP-62 NSCLC; 4.71% (active) with NCI-H460 lung; 71.4% with HOP-92 NSCLC; 18.6% in the assay with NCI-H522 lung. Further, the growth with A549/ATCC NSCLC is 15.1%; with 786-0 renal it was 10.2%; in the assay with COLO 205 colon, 11.2%.
Regarding `CCOP(=O)(CCN1CCN(CCCCCOc2cc3c(cc2OC)C(=O)N2CCC[C@H]2C=N3)CC1)OCC`, the growth with NCI-H23 lung is 104%; in the assay with NCI-H226 lung, 114%; in the assay with HOP-62 NSCLC, 109%; with NCI-H460 lung, 75.5%; with HOP-92 NSCLC, -47.9% (active); in the assay with NCI-H522 lung, 62.7%. In addition, the growth with A549/ATCC NSCLC was 93.9%; in the assay on 786-0 renal it was 99.1%; in the assay on COLO 205 colon, 71.4%.
For `CN(C)C/C=C/C(=O)Nc1cc2c(Nc3ccc(F)c(Cl)c3F)ncnc2cc1OCCOC(F)F`, the growth with NCI-H23 lung is 26.6%; in the assay with NCI-H226 lung, 25.1%; in the assay with HOP-62 NSCLC, 20.6%; in the assay with NCI-H460 lung it was 36.6%; in the assay on HOP-92 NSCLC, -53.7% (active); in the assay on NCI-H522 lung it was -25.7% (active). Moreover, the growth is 21.8% in the assay on A549/ATCC NSCLC, 0.67% (active) in the assay with 786-0 renal and 20.1% with COLO 205 colon.
With `O=S(=O)(NCCCNc1cc(-c2cn(-c3ccccc3)nc2-c2cccc(O)c2)ccn1)c1ccc(Cl)cc1`, the growth in the assay with NCI-H23 lung was 33.1%; with NCI-H226 lung it was 24.8%; in the assay on HOP-62 NSCLC, 29.1%; in the assay with NCI-H460 lung, 10.9%; in the assay on HOP-92 NSCLC it was -6.58% (active); with NCI-H522 lung it was 20.2%. The values for the growth in the assay on A549/ATCC NSCLC, in the assay with 786-0 renal and in the assay with COLO 205 colon were 18.8%, -11.8% (active) and -68.5% (active), respectively.
As to `CC1(C)OC2COC3(C(=O)O)OC(C)(C)OC3C2O1` (centres undefined), the growth is 97.8% with NCI-H23 lung; 99.9% with NCI-H226 lung; 91.2% in the assay on HOP-62 NSCLC; 103% with NCI-H460 lung; 98.3% in the assay on HOP-92 NSCLC; 90.2% in the assay on NCI-H522 lung. Moreover, the growth with A549/ATCC NSCLC was 95.5%; in the assay with 786-0 renal, 104%; in the assay on COLO 205 colon, 98.8%.
On to `COc1cc(NCCCN=C(N)NC(N)=NC(C)C)c2ncccc2c1`, for which the growth in the assay on NCI-H23 lung is 34.7%; in the assay on NCI-H226 lung it was 92%; in the assay with HOP-62 NSCLC, 96.2%; in the assay with NCI-H460 lung, 91.9%; with HOP-92 NSCLC it was 36.9%; with NCI-H522 lung, -13.1% (active). For the same compound, the growth in the assay with A549/ATCC NSCLC was 78.6%; with 786-0 renal, 98.8%; in the assay on COLO 205 colon, -1.53% (active).
Regarding `CC(C)(C)OC(=O)N1C/C(=C\c2cccs2)C(=O)/C(=C/c2cccs2)C1`, the growth was 96.3% with NCI-H23 lung; 93.1% in the assay with NCI-H226 lung; 89% with HOP-62 NSCLC; 105% in the assay with NCI-H460 lung; 82.2% with HOP-92 NSCLC; 79.5% in the assay with NCI-H522 lung. For the same compound, the values for the growth in the assay with A549/ATCC NSCLC, with 786-0 renal and with COLO 205 colon were 86.9%, 81.4% and 117%, respectively.
Regarding `Cc1cc(Nc2nc(C(=O)Nc3ccccc3)nc3ccccc23)n[nH]1`, the growth in the assay on NCI-H23 lung was 77.5%; with NCI-H226 lung, 67.1%; in the assay with HOP-62 NSCLC it was 60%; with NCI-H460 lung, 37.6%; in the assay on HOP-92 NSCLC, 51.2%; in the assay with NCI-H522 lung it was 59%. Besides, the growth in the assay with A549/ATCC NSCLC is 62.4%; with 786-0 renal it was 56.2%; with COLO 205 colon, 76%.
As for `COC(=O)CCCCCN=Cc1c(O)c(O)c(C(C)C)c2cc(C)c(-c3c(C)cc4c(C(C)C)c(O)c(O)c(C=NCCCCCC(=O)OC)c4c3O)c(O)c12`, the growth in the assay on NCI-H23 lung is 19.3%; in the assay on NCI-H226 lung it was 54.9%; with HOP-62 NSCLC, 18.8%; with NCI-H460 lung, 8.12% (active); in the assay with HOP-92 NSCLC it was -5.66% (active); in the assay on NCI-H522 lung, -21.8% (active). Moreover, the growth was 20.8% in the assay on A549/ATCC NSCLC, 28.1% in the assay on 786-0 renal and 13.6% in the assay on COLO 205 colon.
Take `CCC(c1cccc(Br)c1)C(C(=O)O)c1ccc(OC)cc1` (centres undefined): the growth is 102% in the assay on NCI-H23 lung; 108% in the assay with NCI-H226 lung; 96.1% with HOP-62 NSCLC; 107% in the assay with NCI-H460 lung; 93.6% in the assay with HOP-92 NSCLC; 91.5% in the assay with NCI-H522 lung. Moreover, the growth in the assay with A549/ATCC NSCLC was 102%; in the assay with 786-0 renal, 104%; in the assay with COLO 205 colon, 120%.
Regarding `CC(C)C[C@H](NC(=O)Cn1ccc(NCc2ccccc2)cc1=O)B(O)O`, the growth in the assay with NCI-H23 lung was 31.7%; in the assay on NCI-H226 lung it was -75% (active); in the assay with HOP-62 NSCLC, 44.9%; in the assay on NCI-H460 lung, 60.5%; in the assay with HOP-92 NSCLC, 2.85% (active); in the assay with NCI-H522 lung, -20.7% (active). The growth in the assay with A549/ATCC NSCLC is 40.4%; with 786-0 renal, 20.6%; in the assay with COLO 205 colon it was 32%.
Regarding `O=C(Nc1ccc(F)c(Cl)c1)c1n[nH]c(=O)c2ccccc12`, the growth with NCI-H23 lung is 106%; in the assay on NCI-H226 lung, 97.2%; in the assay with HOP-62 NSCLC, 102%; in the assay with NCI-H460 lung it was 107%; in the assay on HOP-92 NSCLC, 96.9%; with NCI-H522 lung, 99.6%. Further, the growth was 91.8% with A549/ATCC NSCLC, 115% in the assay on 786-0 renal and 105% with COLO 205 colon.
